In the supplement of paper PMC8975748:
Structures can show the parent of a compound that is named as a salt. ± gives the standard deviation of the averaged measurements.

What was measured:
[1] = system: Saccharomyces cerevisiae BY4741 SeMeCo community; assay: z-score of prototroph abundance vs DMSO median; higher = larger share of this subpopulation than in DMSO controls; conditions: 10 µM; 24 h; SM minimal medium; subpopulation (auxotrophy): Prototroph
Outline: (§1)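 A Saccharomyces cerevisiae BY4741 community carried four plasmids, each restoring one auxotrophy and encoding a distinct fluorescent protein. It was pre-grown overnight to OD600 1.0, diluted to 0.3, and 70 µl was added to 384-well plates acoustically predosed with library drugs (10 µM final), then grown 24 h in minimal SM medium. Cells were paraformaldehyde-fixed and imaged by automated confocal microscopy, with single-auxotroph fluorescent strains setting thresholds and autofluorescence correction. Each subpopulation's abundance was scored as a z-score against the vehicle-well median.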

[2] = system: Saccharomyces cerevisiae BY4741 SeMeCo community; assay: z-score of subpopulation abundance vs DMSO median, subpopulation auxotrophic for L; higher = larger share of this subpopulation than in DMSO controls; conditions: 10 µM; 24 h; SM minimal medium; subpopulation (auxotrophy): L
Outline: as §1

[3] = system: Saccharomyces cerevisiae BY4741 SeMeCo community; assay: z-score of subpopulation abundance vs DMSO median, subpopulation auxotrophic for U; higher = larger share of this subpopulation than in DMSO controls; conditions: 10 µM; 24 h; SM minimal medium; subpopulation (auxotrophy): U
Outline: as §1

[4] = system: Saccharomyces cerevisiae BY4741 SeMeCo community; assay: z-score of subpopulation abundance vs DMSO median, subpopulation auxotrophic for H; higher = larger share of this subpopulation than in DMSO controls; conditions: 10 µM; 24 h; SM minimal medium; subpopulation (auxotrophy): H
Outline: as §1

[5] = system: Saccharomyces cerevisiae BY4741 SeMeCo community; assay: z-score of subpopulation abundance vs DMSO median, subpopulation auxotrophic for LU; higher = larger share of this subpopulation than in DMSO controls; conditions: 10 µM; 24 h; SM minimal medium; subpopulation (auxotrophy): LU
Outline: as §1

[6] = system: Saccharomyces cerevisiae BY4741 SeMeCo community; assay: z-score of subpopulation abundance vs DMSO median, subpopulation auxotrophic for LM; higher = larger share of this subpopulation than in DMSO controls; conditions: 10 µM; 24 h; SM minimal medium; subpopulation (auxotrophy): LM
Outline: as §1

[7] = system: Saccharomyces cerevisiae BY4741 SeMeCo community; assay: z-score of subpopulation abundance vs DMSO median, subpopulation auxotrophic for HM; higher = larger share of this subpopulation than in DMSO controls; conditions: 10 µM; 24 h; SM minimal medium; subpopulation (auxotrophy): HM
Outline: as §1

[8] = system: Saccharomyces cerevisiae BY4741 SeMeCo community; assay: z-score of subpopulation abundance vs DMSO median, subpopulation auxotrophic for HU; higher = larger share of this subpopulation than in DMSO controls; conditions: 10 µM; 24 h; SM minimal medium; subpopulation (auxotrophy): HU
Outline: as §1

[9] = system: Saccharomyces cerevisiae BY4741 SeMeCo community; assay: z-score of subpopulation abundance vs DMSO median, subpopulation auxotrophic for HL; higher = larger share of this subpopulation than in DMSO controls; conditions: 10 µM; 24 h; SM minimal medium; subpopulation (auxotrophy): HL
Outline: as §1

[10] = system: Saccharomyces cerevisiae BY4741 SeMeCo community; assay: z-score of subpopulation abundance vs DMSO median, subpopulation auxotrophic for HLM; higher = larger share of this subpopulation than in DMSO controls; conditions: 10 µM; 24 h; SM minimal medium; subpopulation (auxotrophy): HLM
Outline: as §1

[11] = system: Saccharomyces cerevisiae BY4741 SeMeCo community; assay: z-score of subpopulation abundance vs DMSO median, subpopulation auxotrophic for HUM; higher = larger share of this subpopulation than in DMSO controls; conditions: 10 µM; 24 h; SM minimal medium; subpopulation (auxotrophy): HUM
Outline: as §1

[12] = system: Saccharomyces cerevisiae BY4741 SeMeCo community; assay: z-score of subpopulation abundance vs DMSO median, subpopulation auxotrophic for LUM; higher = larger share of this subpopulation than in DMSO controls; conditions: 10 µM; 24 h; SM minimal medium; subpopulation (auxotrophy): LUM
Outline: as §1

[13] = system: Saccharomyces cerevisiae BY4741 SeMeCo community; assay: z-score of subpopulation abundance vs DMSO median, subpopulation auxotrophic for HLUM; higher = larger share of this subpopulation than in DMSO controls; conditions: 10 µM; 24 h; SM minimal medium; subpopulation (auxotrophy): HLUM
Outline: as §1

[14] = system: Saccharomyces cerevisiae BY4741 SeMeCo community; assay: mean cell size (pixel area) (pixels); higher = larger cells; conditions: 10 µM; 24 h; SM minimal medium
Outline: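 Mean cell pixel area per well was determined by automated confocal microscopy with Harmony analysis of paraformaldehyde-fixed cells. The cells, a Saccharomyces cerevisiae BY4741 community of four plasmids that each complement one auxotrophy and carry a fluorescent marker, were incubated for 24 h with drug at a final 10 µM in SM medium in 384-well plates. Numbers are averaged over 3 replicates. Same SeMeCo high-content imaging drug screen: Selleck FDA-approved drugs at 10 µM, 24 h in SM medium, 384-well plates, 3 replicates.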

[15] = system: Saccharomyces cerevisiae BY4741 SeMeCo community; assay: z-score of subpopulation abundance vs DMSO median, subpopulation auxotrophic for M; higher = larger share of this subpopulation than in DMSO controls; conditions: 10 µM; 24 h; SM minimal medium; subpopulation (auxotrophy): M
Outline: as §1

[16] = system: Saccharomyces cerevisiae BY4741 SeMeCo community; assay: z-score of subpopulation abundance vs DMSO median, subpopulation auxotrophic for UM; higher = larger share of this subpopulation than in DMSO controls; conditions: 10 µM; 24 h; SM minimal medium; subpopulation (auxotrophy): UM
Outline: as §1

Compound	z-score of prototroph abundance [1]	z-score of subpopulation abundance [2]	z-score of subpopulation abundance [3]	z-score of subpopulation abundance [4]	z-score of subpopulation abundance [5]	z-score of subpopulation abundance [6]	z-score of subpopulation abundance [7]	z-score of subpopulation abundance [8]	z-score of subpopulation abundance [9]	z-score of subpopulation abundance [10]	z-score of subpopulation abundance [11]	z-score of subpopulation abundance [12]	z-score of subpopulation abundance [13]	mean cell size [14]	z-score of subpopulation abundance [15]	z-score of subpopulation abundance [16]
CN(C)c1ccc(O)c2c1C[C@H]1C[C@H]3[C@H](N(C)C)C(=O)C(C(N)=O)=C(O)[C@@]3(O)C(=O)C1=C2O [Minocycline HCl]	-0.28	-0.03	0.78	-0.15	0.63	0.75	-0.22	-0.3	0.73	0.31	-0.12	0.3	0.19	–	–	–
CCOc1ccc2ccccc2c1C(=O)N[C@@H]1C(=O)N2[C@@H]1SC(C)(C)[C@@H]2C(=O)O [Nafcillin Sodium]	0.32	–	–	-0.47	–	–	0.22	-0.72	-0.51	-0.71	0	0.08	-0.09	12.2 ± 0.23	-0.26	-0.68
NS(=O)(=O)Cc1noc2ccccc12 [Zonisamide]	-0.82	1.91	-0.42	0.46	–	1.13	0.69	-0.35	0.85	1.38	–	1.7	–	–	0.41	-0.04
COc1ccccc1OCC(O)CN1CCN(CC(=O)Nc2c(C)cccc2C)CC1 (stereo not drawn) [Ranolazine 2HCl]	0.5	0.24	-0.29	0.04	–	-0.74	-0.18	-0.09	–	-0.72	-0.12	-0.47	-0.5	12.35 ± 0.013	-0.08	-0.16
CNCc1cc(-c2ccccc2F)n(S(=O)(=O)c2cccnc2)c1 [Vonoprazan Fumarate (TAK-438)]	–	-1.45	0.84	-0.55	–	-0.98	–	-0.16	-1.38	-0.4	-0.68	-0.32	-0.37	12.3 ± 0.26	0.45	–
Cn1c(=O)c2c(ncn2CC(O)CO)n(C)c1=O (stereo not drawn) [Dyphylline]	–	-0.69	0.26	-0.64	-0.11	-0.74	-0.97	-0.83	-0.71	-0.91	–	-1.44	-0.64	12.55 ± 0.12	–	-0.61
COc1cc(N)c(Cl)cc1C(=O)NC1CCN(CCCOc2ccc(F)cc2)CC1OC (stereo not drawn) [Cisapride]	1.03	0.11	-0.14	-0.08	–	-0.7	-1.22	-0.01	-0.95	-0.82	-0.94	-0.18	–	12 ± 0.14	-1.29	-0.35
Clc1ccccc1C(c1ccccc1)(c1ccccc1)n1ccnc1 [Clotrimazole]	-9.07	-2.83	-0.04	6.9	–	1.9	6.05	6.35	3.58	15.2	–	5.41	9.79	11.89 ± 0.097	4.9	18.8
C[C@](N)(Cc1ccc(O)c(O)c1)C(=O)O [Methyldopa]	0.97	–	-0.29	0.34	-0.35	–	-0.81	-0.06	-0.91	-0.36	-0.27	-1.19	-0.4	12.3 ± 0.034	-1.02	-0.7
C[C@@H](O)[C@H]1C(=O)N2C(C(=O)O)=C(S[C@@H]3CN[C@H](C(=O)Nc4cccc(C(=O)O)c4)C3)[C@H](C)[C@H]12 [Ertapenem sodium]	–	-0.78	-0.15	0.48	-0.01	-0.04	-0.22	–	0.1	-0.62	0	–	-0.21	11.9 ± 0.17	–	0.16
CC1(C)[C@H](C(=O)O)N2C(=O)C[C@H]2S1(=O)=O [Sulbactam]	0.75	0.57	–	-0.12	–	1.07	-0.43	-0.07	-0.53	-1.04	-0.35	-0.1	-0.44	12.3 ± 0.16	0.57	–
Cc1ccc(-c2ncc(Cl)cc2-c2ccc(S(C)(=O)=O)cc2)cn1 [Etoricoxib]	–	0.57	-0.32	-0.35	-0.52	0.07	-0.1	-0.51	-0.03	-0.16	-0.71	-0.03	-0.24	12.4 ± 0.17	–	0.52
Cc1nc(NC(=O)N2CCC[C@H]2C(N)=O)sc1-c1ccnc(C(C)(C)C(F)(F)F)c1 [Alpelisib (BYL719)]	-0.14	-1.04	0.93	0.36	0.28	-1.01	0.31	0.49	-0.35	-0.12	–	-0.87	-0.78	12.6 ± 0.23	–	–
CCCN[C@H]1CCc2nc(N)sc2C1 [Pramipexole 2HCl Monohydrate]	0.72	-0.36	-0.54	–	-0.67	-1.2	-0.39	-0.19	-0.02	–	-0.88	-0.47	-0.69	12.56 ± 0.054	–	-0.95
